Drawing on PubChem BioAssay (NCI), this text covers growth for 40 molecules.

SMILES strings stand for the structures. This is part of a sample that, as a whole, favours compounds with a hit. Of some 83,000 tested, about 20% had one in any assay.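 Activity criterion: percent growth below 10, measured after cells in 96-well plates were exposed to a single compound concentration for 48 hours.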 A number with no mark means an inactive call. Calls of active or inactive are those of the source.

In this experiment the test system is HCT-116 colon. Description: NCI-60 one-dose screen, 48 h (100 = growth as untreated, 0 = no growth, -100 = all killed). Conditions: 10 µM. The protocol: Growth inhibition of the HCT-116 human tumor cell line is measured as a screen for anti-cancer activity. Cells are grown in 96 well plates and exposed to the test compound for 48 hours. Compounds are tested at a single concentration, which is 10^-5 M for most compounds. The reported endpoint is percent growth (GI% or GIPRCNT), where numbers from 0 - 100% represent growth inhibition, and numbers from -100% - 0 represent cell death. For example, a value of 40 represents 60% growth inhibition. A value of 0 means no net growth occurred over the course of the experiment. A value of -40 indicates 40% of cells at the beginning of the experiment died by the end of the experiment. A value of -100 means all cells are dead at the end of the experiment.
NCI-60 Human Tumor Cell Lines Screen was performed using the standard one-dose NCI protocol, which is described in more detail at https://dtp.cancer.gov/discovery_development/nci-60/default.htm.
Compounds with GIPRCNT values below 10 were considered active. Activity score was based on GIPRCNT using the following formula: […]
Score is 0 for GIPRCNT values of 100 or above, 50 for GIPRCNT values of 0, and 100 for GIPRCNT values of -100.
As to `O=C(CSc1nnc(-c2c[nH]c3ccccc23)n1-c1ccccc1)Nc1ccc(C(=O)/C=C/c2ccc(Cl)cc2)cc1`, the growth was -37.3% (active).
As for `CN1C(=O)N(C)C2SC(N/N=C/C=C/c3ccccc3)=NC21` (stereo not given), the growth was 71.6%.
Next, `COc1ccccc1NCc1ccc(CO)n1-c1ccc(C)cc1`: 80%; `CNC(=O)c1cccc(N2CCc3c2ccc(NC(=O)Nc2ccc(N4CCN(C)CC4)c(C(F)(F)F)c2)c3F)c1`: -95.3% (active).
Turning to `O=C(N=Nc1c(O)[nH]c2ccc(Br)cc12)c1ccc2nc(-c3ccccc3)[nH]c2c1`, the growth is -28.3% (active).
Consider `CCOC(=O)C1NN(c2ccc(S(N)(=O)=O)cc2)c2nc3nc(-c4cccs4)cc(-c4cccs4)c3c(=O)n21` (stereo not given), for which the growth was 81.2%.
Turning to `CN1CCCN(Cc2ccc(C(=O)Nc3cccc(Nc4ccc5c(O)cccc5n4)c3)cc2C(F)(F)F)CC1`, the growth is -67.4% (active).
For the molecule `COC(=O)C[C@](O)(CCCC(C)(C)O)C(=O)O[C@H]1C(OC)=C[C@@]23CCC(=O)N2CCc2cc4c(cc2[C@@H]13)OCO4`, the growth was 89.7%.
Regarding `Cc1ccc(-c2cc(-c3cc4ccccc4nc3Cl)[nH]c(=S)n2)cc1`, the growth is 64.5%.
Regarding `COc1ccc(-c2nc(Nc3ccccc3S(N)(=O)=O)c3ccccc3n2)cc1`, the growth is -42.9% (active).
Take `CN1CCN(c2ccc(Nc3nc(N4CCN(S(=O)(=O)c5ccc(Cl)cc5)CC4)c4sccc4n3)cc2)CC1`: the growth is -49.9% (active).
`CO[C@@H]1CSSC1Cn1nc(-c2ccc(Oc3ccccc3)cc2)c2c(N)ncnc21` (stereo not given in full): the growth is 9.66% (active).
As to `CN(C(=O)c1ccc(C(C)(C)C)cc1)c1sc2c(c1C#N)CCC(=O)C2`, the growth was -9.14% (active).
In the case of `COc1ccc2[nH]c(=O)c(CSc3nccc(-c4ccc(Cl)cc4)n3)cc2c1` it was -30.5% (active); in that of `CN1C(=O)N(C)C2SC(N/N=C/c3ccccc3)=NC21` (stereo not given), 51.5%.
As for `Cc1cccc2cc(-c3cc(-c4ccccc4)nc(=S)[nH]3)c(Cl)nc12`, the growth is 83.3%.
As to `CCOc1ccc(/C=N/NC(=O)Cn2nc(Cc3ccccc3)c3onc(C)c3c2=O)cc1`, the growth was 10.3%.
Take `Cc1ccc(/C=C/C(=O)c2ccc(NC(=O)CSc3nnc(-c4c[nH]c5ccccc45)n3-c3ccccc3)cc2)c(C)c1`: the growth is -4.32% (active).
On to `CC1=N/C(=C\c2ccc(N(C)C)cc2)C(=O)N1CCc1ccc(S(N)(=O)=O)cc1`, for which the growth was 94.3%.
With `CCOC(=O)C1=C(N)N(c2ccccc2)C2=C(C(=O)CC(C)(C)C2)C1c1ccccc1OC` (stereo not given), the growth was 101%.
As to `COc1cc2c(cc1OC)/C(=C\c1sc(Nc3ccc(O)cc3)nc1O)C(C(=O)O)=N2`, the growth was 21.4%.
`OCc1[nH]nc2cc(Nc3ncc4ccc(Br)c(OC5CCC(O)CC5)c4n3)ccc12` (stereo not given): the growth is 6.59% (active).
As for `CC1(C)CC[C@]2(C(=O)N3CCOCC3)CC[C@]3(C)C(=CC[C@@H]4[C@@]5(C)CC[C@H](NCO)C(C)(C)[C@@H]5CC[C@]43C)[C@H]2C1`, the growth was -88.9% (active).
As for `COc1ccc([C@H]2C(C(=O)c3ccc(Cl)cc3)C3(N[C@@H]2c2ccccc2)C(=O)Nc2ccc(Br)cc23)cc1` (stereo not given in full), the growth is 1.73% (active).
For `O=C(Nc1cccc([N+](=O)[O-])c1)Nc1cccc([N+](=O)[O-])c1`, the growth is 54.4%.
Take `CCCn1c(=O)c2[nH]c(-c3ccc(OCc4nc5ccccc5[nH]4)cc3)nc2n(CCC)c1=O`: the growth is 5.38% (active).
As to `Cc1ccc(/C=C/C(=O)c2ccc(S(=O)(=O)NCCNc3nc(Nc4ccc(F)cc4)nc(N(C)C)n3)cc2)cc1`, the growth was -51.7% (active).
In the case of `CCCCOc1ccc(Nc2nc3ccccc3nc2Nc2ccc(OCCCC)cc2)cc1`, the growth is 49%.
As to `OCCNc1oc(-c2ccccc2)nc1[P+](c1ccccc1)(c1ccccc1)c1ccccc1`, the growth is 7.76% (active).
Regarding `CCCCCCCCCCCCCCCCCCCC(=O)NCCc1c[nH]c2ccc(OC(=O)NOCCOCCOCCOCCOCCOCCOCCOCCOCCOCCOCCOCCOCCOCCOCCOCCOCCOCCOCCOCCOCCOCCOC)cc12`, the growth was -21.7% (active).
Next, `O=C1Nc2cc(-c3ccc(NC(=O)c4cccc([N+](=O)[O-])c4)cc3)ccc2/C1=C/c1ccc[nH]1`: 103%; `Cc1cc(C)nc(SCC(=O)Nc2ccc(S(N)(=O)=O)cc2)n1`: 111%.
In the case of `COc1ccc2[nH]c(=O)c(CSc3cccc(N)c3)cc2c1`, the growth was 52.5%.
Consider `COc1ccc(CCN2C(=O)/C(=C/c3csc(C#N)n3)SC2=S)cc1`, for which the growth is -63.2% (active).
Regarding `CN1CCN(c2ccc(Nc3nc(N4CCN(S(=O)(=O)c5ccc(F)cc5)CC4)c4sccc4n3)cc2)CC1`, the growth was -51.1% (active).
In the case of `CN1C(=O)N(C)C2SC(N/N=C/c3ccc(F)cc3)=NC21` (stereo not given) it was 24.9%; in that of `N#Cc1c(NC(=O)c2ccc(C(O)(C(F)(F)F)C(F)(F)F)cc2)sc2c1CCC(=O)C2`, -77.7% (active).
Regarding `O=C1Nc2ccc(Cl)cc2/C1=C/c1cccc(OCc2ccccc2)c1`, the growth is 17%.
Consider `COC(=O)c1c(C(=O)OC)c2n(c1C)[C@@H]([C@@H](C)[C@H]1CC[C@H]3[C@@H]4CCC5=CC(=O)CC[C@]5(C)[C@H]4CC[C@]13C)SC2`, for which the growth is 23.2%.
On to `COc1ccc2[nH]cc(/C=N/Nc3cccc(Cl)n3)c2c1`, for which the growth was 37.3%.
